Assay results as given in PubChem BioAssay (Tox21).
Results filed as inconclusive are left out. A number with no mark means an inactive call. Activity calls are given as the source filed them. Calls come from the whole dose curve; as a rule, active = well fitted cell-killing curve with a large enough effect in the repeat runs; inconclusive = weak or mixed curves, or effect the other way; inactive = flat fitted curve, though single readings scatter.

assay: qHTS assay to identify small molecule agonists of the estrogen receptor beta (ER-beta) signaling pathway - cell viability counter screen (AID 1259380); conditions: ER-beta-bla HEK293T viability, CellTiter-Glo luminescence, 16 h; series mostly up to 92.4 µM; activity change, negative = cytotoxicity: at the top concentration; note: nearly all actives have a fitted effect of over 30% in size
Summary of the method: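 ER-beta-UAS-bla HEK293T cells in medium with 2% charcoal-stripped FBS were preincubated 6 hr at 37C, dosed with compound in DMSO for 16 hr, then after the bla read, CellTiter-Glo was added for 30 min at room temperature; luminescence recorded.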
% is set by controls: 0 for no effect and ±100 for the full control effect; potency is the fitted concentration of half-maximal effect.

Row | Structure (SMILES) | activity change, negative = cytotoxicity | Potency
1 | CCCCCO | 6.32% | 
2 | O=[N+]([O-])c1ccccc1CCO | -0.489% | 
3 | CC(O)C(C)O (centres undefined) | 3.38% | 
4 | CC(CCl)OC(C)CCl (centres undefined) | 0.301% | 
5 | CCC(=O)O[C@]1(C(=O)COC)[C@@H](C)C[C@H]2[C@@H]3CCC4=CC(=O)C=C[C@]4(C)C3(F)[C@@H](O)C[C@@]21C (some centres undefined) | -8.57% [at 42.5 µM] | 
6 | Clc1ccccc1-c1nc(-c2ccncc2)no1 | -10.1% [at 42.5 µM] | 
7 | C=CC(C)(O)CC/C=C(/C)CCC=C(C)C (centres undefined) | 0.634% | 
8 | CCOc1ccccc1O | 11.1% | 
9 | CC/C=C/CCO | -15.1% | 
10 | S=c1[nH][nH]c(=S)s1 | -5.73% | 
11 | Cc1cc(C)n(CO)n1 | 0.0338% | 
12 | O=C(O)c1ccccc1-n1cc(C(=O)O)c(=O)c2cc(Nc3c(F)cc(F)cc3Cl)c(Cl)cc21 | 13.7% | 
13 | CC(=O)OCC(=O)[C@@]1(O)CC[C@H]2[C@@H]3CCC4=CC(=O)C=C[C@]4(C)[C@@]3(F)[C@@H](O)C[C@@]21C | 0.171% [at 42.5 µM] | 
14 | CCC(C)CCCC(C)(C)O (centres undefined) | 3.94% | 
15 | CCCCCCCCCCCCCCCCN | 0.392% [at 42.5 µM] | 
16 | Cc1cccc(C)c1NC(=O)CN1CCCC1 | -0.357% [at 42.5 µM] | 
17 | Cc1c(Nc2ncccc2C(=O)O)cccc1C(F)(F)F |  | 8.41 µM (active)
18 | O=C(O)c1cc(C(=O)O)cc([N+](=O)[O-])c1 | -0.856% | 
19 | CCCCC(CC)COCCC#N (centres undefined) | 0.64% | 
20 | O=C1c2ccccc2C(=O)C1c1ccc2ccccc2n1 | -14.9% [at 42.5 µM] | 
21 | O=[N+]([O-])c1ccc(Cl)cc1Cl | -0.562% | 
22 | CCCCCC1CCC(=O)O1 (centres undefined) | -0.0607% | 
23 | Nc1nc(Cl)nc2c1ncn2[C@H]1C[C@H](O)[C@@H](CO)O1 | -3.55% | 
24 | O=Cc1ccc([N+](=O)[O-])cc1 | -10.5% | 
